Results reported in PubChem BioAssay (Tox21).
Results filed as inconclusive are left out. Entries that show only a call come without a potency. Activity calls are given as the source filed them. The call rests on the fitted dose curve.

Assay: qHTS assay to identify small molecule agonists of H2AX - cell viability counter screen (AID 1224847); further: top concentration of the series differs between compounds; nearly all actives have a fitted effect of over 30% in size
Conditions: CHO-K1 viability, CellTiter-Glo luminescence, 3 h; series mostly up to 154 µM
Excerpt: National Center for Advancing Translational Sciences [NCATS]
NIH Chemical Genomics Center [NCGC]
U.S. Environmental Protection Agency [EPA]
National Institutes of Environmental Health Sciences [NIEHS]
National Toxicology Program [NTP]
U.S. Food and Drug Administration [FDA]
HTRF phospho-H2AX (Ser139) assay (Cisbio Bioassays, US) enables the quantitative detection of the histone variant H2AX when phosphorylated on serine 139. When double-stranded DNA breaks, either by ionizing radiation or endogenous physiological processes, H2AX becomes phosphorylated at Ser139. This phospho-Ser139 serves as a sensitive biomarker for the detection of such breaks, localizing the site of DNA repair. So, HTRF phospho-H2AX Ser139 is a pertinent assay to study genome stability, the cell cycle, DNA repair, and it serves as a biomarker for cancer, and to understand aging. Wild type CHO-K1 cells were used to identify the inducers of Phospho-H2AX Ser 139 from the Tox21 compound collections. Also cytotoxicity of the Tox21 10K compound library against the CHO-K1 cell line was tested by measuring the cell viability using CellTiter-Glo assay (Promega, Madison, WI).
Tox21 Assay Protocol Summary:
The CHO-K1 cells suspended in culture medium containing 10% FBS were dispensed at 1000 cells/ 3 ul/well in 1536-well white wall/solid bottom plates (Greiner Bio-One North America, NC) using a Multidrop Combi (Thermo Fisher Scientific Inc., Waltham, MA). After the assay plates were incubated at 37C overnight, 23 nl of compounds at 15 concentrations (from 5-48 columns) or positive control (from 1 to 4 columns) were transferred to the assay plates using a Pintool station (Wako, San Diego, CA) into each well resulting in a final DMSO concentration of 0.76%. After 3hr incubation at 37C, 3 uL/well CellTiter-Glo luminescent cell viability reagent (Promega Corporation, Madison, WI) was added using a Flying Reagent Dispenser (FRD) (Aurora Discovery, CA). After incubation at room temperature for 30 min, the luminescence intensity was read using a ViewLux plate reader (PerkinElmer, Waltham, MA).

Row | Compound | Potency | activity change, negative = cytotoxicity
1 | Cc1ccc(S(=O)(=O)O)c(C)c1 | inactive | 
2 | BrCc1cccc(Oc2ccccc2)c1 | inactive | 
3 | CC(=O)N[C@@H](CCC(=O)O)C(=O)O | inactive | 
4 | COC(=O)C1CC(=O)C(C(=O)OC)CC1=O (stereo not given) |  | -2.76% [at 14 µM] (inactive)
5 | COC(=O)CCCCCCCC(=O)OC | inactive | 
6 | O=C1c2ccccc2C(=O)C1c1ccccc1 | inactive | 
7 | OCCCCC(O)CO (stereo not given) | inactive | 
8 | NNc1nnc(NN)c2ccccc12 | inactive | 
9 | COc1cc2c(cc1OC)[C@@H]1CC(=O)[C@@H](CC(C)C)CN1CC2 | inactive | 
10 | CCOC(=O)c1ccc(OC(=O)CCCCCN=C(N)N)cc1 | inactive | 
11 | COCCOCCOCCOCCO | inactive | 
12 | O=C(OCC(O)CO)c1ccccc1Nc1ccnc2c(C(F)(F)F)cccc12 (stereo not given) | inactive | 
13 | CC(CN)CC(C)(C)CCN (stereo not given) | inactive | 
14 | COc1cc(C(=S)N2CCOCC2)cc(OC)c1OC | inactive | 
15 | COc1ccc(OC)c(Cl)c1 | inactive | 
16 | CC1COc2ccccc2N1 (stereo not given) | inactive | 
17 | COc1ccc2nc(SCc3ncc(C)c(OC)c3C)[nH]c2c1 | inactive | 
18 | CC(CC=O)CCCC(C)(C)O (stereo not given) | inactive | 
19 | OC[C@H](Cc1cccc(O)c1)[C@H](CO)Cc1cccc(O)c1 | inactive | 
20 | C[C@H](CCC(=O)O)[C@H]1CC[C@H]2[C@@H]3C(=O)C[C@@H]4CC(=O)CC[C@]4(C)[C@H]3CC(=O)[C@]12C | inactive | 

Row | Compound | Potency | activity change, negative = cytotoxicity
21 | CC(C)N(c1ccccc1)C(C)C | inactive | 
22 | On1nnc2ccccc21 | inactive | 
23 | NC(CO)C(=O)NNCc1ccc(O)c(O)c1O (stereo not given) | inactive | 
24 | COc1nccnc1NS(=O)(=O)c1ccc(N)cc1 | inactive | 
25 | CC(C)(C)NC(N)=O | inactive | 
26 | CC(S)C(=O)NCC(=O)O (stereo not given) | inactive | 
27 | CCN(CC)CC(=O)Nc1c(C)cccc1C | inactive | 
28 | COC(=O)c1ccccc1C(=O)c1ccc(OCCN2CCCCC2)cc1 | inactive | 
29 | C=C(C)C(=O)OCC(C)(C)COC(=O)C(=C)C | inactive | 
30 | CC(N)C(=O)OC(C)(C)Cc1ccc(Cl)cc1 (stereo not given) | inactive | 
31 | Nc1ccc(S(=O)(=O)Nc2ccc(Cl)nn2)cc1 | inactive | 
32 | CC(C)CC(=O)O | inactive | 
33 | CCCCCCCCC(=O)Cl | inactive | 
34 | COP(=O)(OC)OC(c1ccc(Cl)cc1)P(=O)(OC)OC (stereo not given) | inactive | 
35 | CCOc1cc(NC(C)=O)ccc1C(=O)OC | inactive | 
36 | CCOC(=O)/C=C/c1ccccc1 | inactive | 
37 | N#Cc1ccc(C(=O)O)cc1 | inactive | 
38 | CC(C)C(=O)OCc1cccc(OC(=O)[C@@H]2N3C(=O)[C@@H](NC(=O)Cc4ccccc4)[C@H]3SC2(C)C)c1 | inactive | 
39 | CO[C@@H]1[C@@H](OC(N)=O)[C@@H](O)[C@H](Oc2ccc3c(O)c(NC(=O)c4ccc(O)c(CC=C(C)C)c4)c(=O)oc3c2C)OC1(C)C | inactive | 
40 | CCCOC(OCCC)OCCC | inactive | 
